Assay outcomes (PubChem BioAssay)
Hits are enriched below; roughly 2% of the tested compounds scored in any of these assays.
aSyn rescue – rescues yeast growth from alpha-synuclein toxicity; hit rate 0.14% among 370,000; AID 652106; Yeast expressing alpha-synuclein, growth rescue, BacTiter-Glo, 24 h; Potency, µM (top dose mostly 46.1 µM), without a hit: at the top dose growth rescue (activation), hits mostly activators; note: % of control where 0% means no effect; nearly all actives have a fitted effect of over 65% in size
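Galactose-induced alpha-syn yeast (OD600=0.02, raffinose-pregrown) + pinned cpd, 24 hr, 30 deg C; growth by BacTiter-Glo luminescence. Growth restoration scores as activation.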
S-ASM inh – blocks human secretory acid sphingomyelinase. hit rate 0.006% among 340,000. P17405. AID 504937. Potency, µM (series often up to 57.5 µM), for inactives: at the highest dose activity change, negative = inhibition, usual class: inhibitors. placental ASM, HMU-PC fluorogenic substrate, 60 min
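Fluorescence read-out (Ex 386 nm, Em 447 nm) after stopping the reaction at pH 10. Enzyme: ASM from human placenta; substrate HMU-PC0, 9 uM final; 60 min, 37 °C. Compound preincubation 10 min, ambient temperature.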
Rango-impB inh – prevents formation of the Rango-importin beta complex; Rango CFP/YFP FRET sensor + importin beta, 45 min; Potency, µM (series often up to 92.2 µM), inactives show at the top dose inhibition of complex formation; AID 540263; hit rate 0.031% among 340,000; calls by dose curve;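 note: 0% = DMSO wells and 100% = buffer wells lacking importin beta; nearly all actives have a fitted effect of over 15% in size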
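Inhibition scored from the CFP 486 nm/YFP 530 nm FRET ratio 45 min after adding 0.125 microM importin beta to 50 nM Rango biosensor preincubated 5 min with compound (room temperature, PBS with DTT, Tween-20, BSA). No-importin wells as positive control.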
Abeta yeast res – A-beta toxicity reversal in yeast; yeast expressing A-beta42, growth rescue, OD600, 48 h; response scale: 0% DMSO, 100% iron-clioquinol control; hit rate 0.063% among 410,000; Potency, µM (top dose mostly 46.1 µM), most hits filed as activators; note: nearly all actives have a fitted effect of over 55% in size
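Yeast growth medium received pinned compounds, then yeast cells expressing toxic A-beta were added; plates incubated at 30 C for 48 hr. Growth read as absorbance at 600 nm, normalized to DMSO and equimolar FeCl3 plus clioquinol controls.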
TDP-43 yeast inh – TDP-43 toxicity inhibition in yeast; hit rate 1.8% among 410,000; AID 652104; TDP-43 expressing yeast growth rescue, BacTiter-Glo, 24 h; Potency, µM (top dose mostly 46.1 µM), for inactives: top-dose growth rescue (activation), usual class: activators; note: % of control where 0% means no effect; nearly all actives have a fitted effect of over 50% in size
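Cell-based yeast growth screen: TDP-43 expression induced in galactose, inoculum OD600=0.02 after raffinose pregrowth to mid-log. Read-out BacTiter-Glo luminescence at 24 hr, 30 deg C; inhibition of toxicity seen as signal increase.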
Rango release inh – inhibition of RanGTP-driven Rango-importin beta dissociation; Biochemical FRET Rango-importin beta, RanGTP-induced dissociation; hit rate 0.071% among 340,000; Potency, µM (highest dose often 46.1 µM), for the others: at the top dose activity change, negative = inhibition; O95149+P62826; calls by dose curve; note: % of control where 0% means no effect; nearly all actives have a fitted effect of over 45% in size
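Compounds sat 5 min at room temperature with 0.1 uM Rango biosensor plus 0.25 uM importin beta, then FRET pre-read. RanGTP-RCC1 (0.6 uM Ran, 2mM GTP, 0.2 uM RCC1) added for 45 min, and the CFP/YFP post-read measured blocked complex dissociation.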
The depositor's hits bear a star; i = inactive; ? = inconclusive; . = not tested or not shown. Unless noted, calls come from the whole dose curve; as a rule, active = well fitted curve in the direction sought with a large enough effect; inconclusive = small, poorly fitted or top-dose-only effect, or another doubt; inactive = no such curve, though single readings can be large; an effect the other way counts as inactive or inconclusive. Potency is the fitted concentration of half-maximal effect.

SMILES	aSyn rescue	S-ASM inh	Rango-impB inh	Abeta yeast res	TDP-43 yeast inh	Rango release inh
Cc1ccc(NC(=O)c2sc(-n3nc(C)c(Cc4ccc5c(c4)OCO5)c3C)nc2C)cc1C	.	.	.	i	-22.5%	.
O=C1C2ON(c3ccccc3)C(c3ccccn3)C2C(=O)N1c1ccc(Br)cc1 (stereo not given)	26.1%	-11.6%	-0.4%	?	12.6µM*	20.0%
O=C1CN(c2ccccc2)C(=O)N1	-0.8%	5.7%	1.6%	i	-9.3%	23.3%
Cc1cc(OCC(=O)N(C)Cc2ccccc2)ccc1Br	13.4%	-5.8%	1.0%	?	25.4%	-11.4%
Cc1csc(NC(=O)CSc2ccc([N+](=O)[O-])cn2)n1	2.7%	0.7%	-0.2%	i	12.6µM*	-14.5%
COc1ccccc1OCC(=O)/C=C1/N(C)c2ccccc2C1(C)C	0.7%	95.2%	6.7%	i	14.1µM*	-2.4%
CCOC(=O)c1c(CN2CCOCC2)n(-c2ccccc2)c2cc(Br)c(O)cc12	.	3.1%	-3.7%	i	-12.6%	1.0%
Clc1ccccc1N/N=C/c1ccc2c(c1)OCO2	-20.2%	-3.6%	-1.6%	i	17.8µM*	0.2%
CC1Cc2ccccc2N1C(=S)NC1CCCC1 (stereo not given)	-5.6%	-3.5%	0.9%	12.6µM*	?	-7.9%
COc1ccc(Cl)cc1Cn1c(C)c(C(=O)N(C)Cc2ccc(F)cc2)sc1=O	8.5%	.	.	i	22.4µM*	.
N/C(=N\OC(=O)CCCc1ccccc1)c1ccc([N+](=O)[O-])cc1	-5.7%	-3.2%	-3.1%	i	22.4µM*	0.9%
COc1ccc(S(=O)(=O)NCCc2sc(-c3ccccc3)nc2C)cc1OC	28.1%	.	.	i	16.8%	.
CCCn1c(NC(=O)c2cccc(C)c2C)nc2ccccc21	?	-0.2%	-2.7%	i	20µM*	12.0%
COc1ccc(OC)c(CCNC(=O)c2nn(C)c3c2CSc2ccccc2-3)c1	.	.	.	i	22.4µM*	.
C=CCNc1nc(Cl)nc(NC2CCCCC2)n1	-16.9%	1.9%	-2.4%	i	15.8µM*	0.7%
COc1ccccc1CNC(=O)COc1ccccc1C	-1.0%	4.2%	-5.1%	i	?	15.0%
Cc1cc(C)n(-c2nc3cc(Cl)c(Cl)cc3nc2Nc2ccc(F)cc2C)n1	.	.	.	i	-1.0%	.
C=CCNC(=S)NNC(=O)c1ccc(C)c(Cl)c1	10.1%	3.0%	-2.0%	i	.	-2.2%
N/C(=N\OC(=O)CCC1CCCC1)c1ccc([N+](=O)[O-])cc1	-17.6%	-5.0%	-0.9%	i	20µM*	-3.7%
Cc1ccc(OCC(=O)NNC(=S)NC(=O)C(C)(C)C)c(Br)c1	23.9%	2.0%	-3.7%	i	5.01µM*	1.2%
COc1cc(NC(=O)C(Cc2ccccc2)n2cccc2)cc(OC)c1 (stereo not given)	4.7%	-4.5%	0.4%	i	20µM*	8.0%
CN(Cc1cccs1)c1ncnc2sccc12	10.8%	0.4%	-2.1%	i	12.6µM*	-8.4%
CN(C)c1cccc2c1c(NC(=O)Nc1ccc(Cl)cc1Cl)nn2C	-0.9%	-0.6%	-1.7%	i	5.2%	-16.9%
Cc1cc(C)c(S(=O)(=O)Nc2ccc(-c3ccc(N4CCCCC4)nn3)cc2)cc1C	.	.	.	i	-0.1%	.
Cc1cc(C(=O)NN)c(C)o1	-2.1%	-2.6%	2.7%	i	0.0%	11.0%
Clc1cccc(CNc2ccn3nc(-c4cccc(Cl)c4)cc3n2)c1	24.9%	.	.	?	11.2µM*	.
CCOC(=O)C1=CN(Cc2cccc(F)c2)S(=O)(=O)NC1c1ccc(F)c(Cl)c1 (stereo not given)	4.0%	-6.7%	-2.7%	i	9.6%	11.7%
